# GALK inh: qHTS Assay for Inhibitors of Human Galactokinase (GALK) | Purified GALK, Kinase-Glo residual ATP luminescence | Potency, µM (top dose mostly 57.5 µM), for the others: at the top dose activity change, negative = inhibition, usual class: inhibitors | 270,000 tested, 0.007% active | AID 1868, 2009; further: potency means the concentration at half of the fitted maximal effect
# Target sequence (P51570 whole entry, looked up): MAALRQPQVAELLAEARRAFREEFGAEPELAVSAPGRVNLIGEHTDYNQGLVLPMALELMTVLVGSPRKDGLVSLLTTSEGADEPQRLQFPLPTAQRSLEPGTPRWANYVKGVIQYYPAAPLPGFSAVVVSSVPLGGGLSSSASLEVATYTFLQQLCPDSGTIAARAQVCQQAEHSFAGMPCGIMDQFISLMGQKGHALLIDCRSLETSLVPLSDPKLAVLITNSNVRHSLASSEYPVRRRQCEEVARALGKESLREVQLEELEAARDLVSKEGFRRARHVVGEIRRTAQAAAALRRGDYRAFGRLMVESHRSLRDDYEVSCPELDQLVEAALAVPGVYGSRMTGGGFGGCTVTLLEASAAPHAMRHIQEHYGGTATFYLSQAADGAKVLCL
#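 Compounds were pin-transferred into ATP buffer (35 uM final), then GALK plus galactose (5 nM, 100 uM final) was added. After 1 h at room temperature, Kinase-Glo Plus was added and luminescence read after 10 min.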
# TrxR1 substrate: qHTS Assay for Substrates of Mammalian Selenoprotein Thioredoxin Reductase 1 (TrxR1): qHTS; 390,000 tested, 0.01% active; Thioredoxin reductase 1, cytoplasmic (Rattus norvegicus), O89049; AID 588456, 2011; Potency, µM (doses to about 114 µM), for the others: top-dose activity change, negative = substrate turnover; purified TrxR1 substrate turnover, NADPH consumption readout; further: potency means the concentration at half of the fitted maximal effect; nearly all actives have a fitted effect of over 50% in size
#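 Rat TrxR1, dispensed at 90 nM, was prereduced with 400 uM NADPH (final) for 5 min at ~22 deg C, then incubated with compound 15 min before 400 uM selenite. A first-read NADPH fluorescence drop versus no-compound background flagged substrates.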
# Coupling enz: qHTS Assay for Inhibitors of Fructose-1,6-bisphosphate Aldolase from Giardia Lamblia: Coupling assay counterscreen; 290,000 tested, 0.67% active; AID 2472, 2010; activity change, negative = inhibition, % at 58.2 µM, hits read low; coupling enzyme system counterscreen, AmpLite Red fluorescence; in the data active means activity change below about -30%
#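 Final compound at 57.5 uM, incubated 10 min at RT with coupling enzyme reagent (glyceraldehyde-3-phosphate), then 20 min with substrate and AmpLite Red detection. Fluorescence read at 525/598 nm; tests interference with the coupling assay, not aldolase inhibition.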
# TrxR1 inh: qHTS Assay for Inhibitors of Mammalian Selenoprotein Thioredoxin Reductase 1 (TrxR1): qHTS | 390,000 tested, 1% active | Potency, µM (series often up to 114 µM), for the others: top-dose activity change, negative = inhibition, usual class: inhibitors | AID 588453, 2011 | recombinant rTrxR1, NADPH fluorescence consumption, selenite substrate | Thioredoxin reductase 1, cytoplasmic (Rattus norvegicus), O89049; further: potency means the concentration at half of the fitted maximal effect; nearly all actives have a fitted effect of over 65% in size
#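 Rat TrxR1 (90 nM in the dispensed reagent) was pre-reduced with 400 uM NADPH for 5 min at room temperature, then incubated with compound for 15 min. After 400 uM selenite was added, NADPH fluorescence (Ex 340/Em 450 nm) was followed for 8 min.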
# Gal4-VP16 FLuc: VP16 counterscreen qHTS for inhibitors of ROR gamma transcriptional activity; Drosophila S2 Gal4-VP16 UAS-luciferase, luminescence, 20 h; Potency, µM (series often up to 53.6 µM), for inactives: top-dose activity, negative = inhibition, most hits filed as inhibitors; 310,000 tested, 3.5% active; AID 2546, 2010;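 further: Gal4-VP16 expression switched on by copper sulfate through the metallothionein promoter; potency means the concentration at half of the fitted maximal effect; nearly all actives have a fitted effect of over 50% in size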
# RORgamma inh: qHTS for inhibitors of ROR gamma transcriptional activity; Drosophila S2 Gal4-RORgamma UAS-luciferase reporter, 20 h; Potency, µM (titrated, usually from 53.6 µM), for inactives: top-dose activity change, negative = inhibition, usual class: inhibitors; 310,000 tested, 5.4% active; AID 2551, 2010; further: potency means the concentration at half of the fitted maximal effect; nearly all actives have a fitted effect of over 60% in size
#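 Using a luciferase readout, inhibitors were identified by reduced reporter activity in Drosophila cells coexpressing a copper-inducible Gal4–ROR gamma fusion and UAS-driven Photinus luciferase, incubated 20 hr after 700 uM copper sulfate.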
# An asterisk follows results filed as active; ? = inconclusive; nt = no result given; ! = not confirmed by another sample; [ ] = another dose, or the depositor's remark. Only some compounds are listed: those with a hit (about 5.9% of all), similar ones and a draw of the others. Unless noted, the call rests on the fitted dose curve; in most records, active means well fitted curve in the direction sought with a large enough effect; inconclusive means small, poorly fitted or top-dose-only effect, or another doubt; inactive means no such curve, though single readings can be large; an effect the other way counts as inactive or inconclusive. On the % scale 0 is the no-effect control and ±100 the full control effect.
SMILES,GALK inh,TrxR1 substrate,Coupling enz,TrxR1 inh,Gal4-VP16 FLuc,RORgamma inh
Cc1ccc(OCCOc2cccc(C=C3C(=O)NC(=O)NC3=O)c2)c(C)c1,-2.7%,2.0%,3.6,7.94µM*,3.98µM*,7.94µM*
CCc1ccc(N2C(=O)NC(=O)/C(=C/c3ccsc3)C2=O)cc1,5.4%,nt,-0.1,nt,-7.8%,0.6%
Cc1cccc(N2C(=O)/C(=C/c3ccc(CN(CCC#N)S(C)(=O)=O)o3)C(=O)NC2=S)c1,-2.9%,-16.0%,-0.8,7.94µM*,-1.1%,-18.6%
O=c1c2ccccc2nc(-c2ccccc2F)n1-c1ccccc1,0.0%,1.5%,4.3,25.3%,1.5%,-1.8%
CC1(O)CCC2C3CCC4=CC(=O)CCC4(C)C34OC4CC21C (configuration not stated),nt,-5.1%,nt,16.1%,nt,nt
CCCC[C@@H](C)C[C@@H](C)C(=O)N(C)[C@@H](CC(C)C)C(=O)N[C@H](C(=O)N(C)[C@H](C(=O)N1C[C@@H](O)C[C@H]1C(=O)N1C(=O)C=C[C@@H]1C)C(C)C)C(C)OC(C)=O (some centres not stated),nt,-10.7%,nt,-22.0%,nt,nt
COc1cc(/C=C2\C(=O)NC(=O)N(c3ccccc3)C2=O)c([N+](=O)[O-])cc1OC,3.5%,6.6%[57.1 µM],-5.8,7.08µM*,2.4%,0.9%
CCN1CCN(CC(c2ccccc2)c2ccccc2)CC1,-3.7%,6.9%[57.1 µM],1.2,11.7%[57.1 µM],-5.8%,20µM*
CCOC(=O)c1c(/N=C/c2c(O)n(-c3ccccc3F)c(=S)[nH]c2=O)sc2c1CCCC2,-1.5%,-8.6%,-49.0*,?,-6.0%,2.6%
CCC(C)N1C(=O)/C(=C\c2ccc(N3CCCCCC3)cc2)C(=O)NC1=S (configuration not stated),-0.1%,4.5%[57.1 µM],0.9,8.91µM*,3.7%,0.9%[10 µM]
Cc1cccc(C)c1OP(N)(=O)OCC(F)(F)F (configuration not stated),1.6%,1.8%,3.3,9.8%,-3.7%,0.4%
COCCCn1c(N)c(C(=O)OCCOC)c2nc3ccccc3nc21,-2.7%,197.1%[57.1 µM],-18.0,4.9%[57.1 µM],-2.3%,-1.2%
ClCc1ccccn1,nt,nt,nt,nt,-14.1%,-3.7%
CN1CCN(c2ccc(/C=C3\C(=O)NC(=S)N(c4cccc(Br)c4)C3=O)o2)CC1,3.2%,-24.0%,-1.3,?,0.5%,-2.4%
CCCCCCCCCCCCCC(=O)OC1C(C)[C@@]2(O)C(C=C(CO)C[C@]3(O)C(=O)C(C)=C[C@H]23)[C@@H]2C(C)(C)[C@]12OC(C)=O (some centres not stated),nt,nt,-1.4,nt,-6.2%,-15.1%
CCC(C)N1C(=O)/C(=C\c2cc3c4c(c2)CCCN4CCC3)C(=O)NC1=S (configuration not stated),nt,-0.8%,1.1,31.6µM*,11.7%,3.7%
CC(C)OP(=O)(OC(C)C)C(NCc1ccccc1)c1ccccc1 (configuration not stated),2.8%,4.6%[57.1 µM],-2.6,4.6%[57.1 µM],4.4%,6.5%
Cc1cccc(N2C(=O)NC(=O)/C(=C/c3ccc([N+](=O)[O-])o3)C2=O)c1,-1.0%,-3.5%,-35.9*,12.6µM*,?,4.0%
Nc1c2c(nc3sc4c(c13)CCCC4)CCCCC2,-3.0%,7.2%,0.0,16.1%,6.7%,21.2%
CCC(=O)N1N=C(c2c(O)n(C)c(=O)n(C)c2=O)CC1c1ccccc1 (configuration not stated),-2.4%,-6.3%,-0.4,-1.1%,-9.6%,11.2µM*
O=C1NC(=O)C(=Cc2cccc(OCCOc3ccccc3)c2)C(=O)N1,1.0%,1.2%,5.2,15.8µM*,?,?
CN1C[C@H](CNC(=O)OCc2ccccc2)C[C@@H]2c3cccc4c3c(cn4C)C[C@H]21,0.8%,19.3%[57.1 µM],-9.1,?,-0.8%,22.4µM*!
CC(=O)O[C@H]1C(=O)[C@@]2(C)C([C@H](OC(=O)c3ccccc3)[C@]3(O)C[C@H](OC(=O)[C@H](O)[C@@H](NC(=O)Cc4ccccc4)c4ccccc4)C(C)=C1C3(C)C)[C@]1(OC(C)=O)CO[C@@H]1C[C@@H]2O (some centres not stated),nt,-7.4%,-0.3,22.8%[57.1 µM],12.6µM*,?
Cc1ccc(-c2cc(-c3ccc(C)cc3)[n+](-c3ccc(C(=O)O)cc3)c(-c3ccc(C)cc3)c2)cc1,nt,19.7%,nt,14.2%,nt,nt
Cn1c(O)c(C2=NN(C(=O)CCl)C(c3ccccc3)C2)c(=O)n(C)c1=O (configuration not stated),-4.2%,-7.6%,-7.0,?,17.8µM*,?
SMILES,GALK inh,TrxR1 substrate,Coupling enz,TrxR1 inh,Gal4-VP16 FLuc,RORgamma inh
C=CCN1C[C@@H](C)N(C(c2ccc(C(=O)N(CC)CC)cc2)c2cccc(OC)c2)C[C@@H]1C (some centres not stated),nt,3.9%,nt,-0.4%,nt,nt
CCN(CC)S(=O)(=O)c1cc(NC(=O)C(C)N2CC=C(c3ccccc3)CC2)ccc1C (configuration not stated),0.6%,-4.7%,-0.8,3.7%[57.1 µM],?,14.4%
Cc1ccc(/C=C2/C(=O)NC(=O)N(CC3CCCO3)C2=O)s1 (configuration not stated),0.9%,-1.2%,2.5,50.1µM*,-9.7%,27.8%
CC(C)OCCCNC(=O)c1c(N)n(Cc2cccs2)c2nc3ccccc3nc12,1.2%,109.0%,-46.0*,39.4%,15.8µM*,?
O=[N+]([O-])/C=C/c1c(OCc2ccccc2)ccc2ccccc12,-7.1%,nt,-1.1,nt,4.47µM*,5.62µM*
COC(=O)C1=C(c2ccccc2OCc2ccccc2)C[C@@H]2CC[C@H]1N2C(=O)NCc1ccc(C(C)(C)C)cc1,nt,6.0%,nt,32.1%,nt,nt
O=C1NC(=S)N(c2ccc(F)cc2)C(=O)/C1=C/c1ccco1,-27.2%,nt,-0.3,nt,-19.5%,-24.8%
COc1ccc(-c2oc3cc(OC)ccc3c(=O)c2O)cc1,nt,nt,2.1,nt,7.94µM*,5.01µM*
O=C1NC(=S)N(c2ccc(F)cc2)C(=O)/C1=C\c1ccoc1,-19.1%,0.0%[57.1 µM],-6.6,?,-1.5%,-13.3%
COCCNC(=O)c1c(NC(=O)c2ccc(Br)o2)n(Cc2ccccc2)c2nc3ccccc3nc12,nt,23.2%,-43.8*,-36.0%,?,-83.9%
N#CC(C#N)=Cc1ccc([N+](=O)[O-])c(O)c1,nt,nt,-27.7,?,?,?
CC(C)C[C@H](NC(=O)[C@@H]1CCCN1C(=O)[C@@H](N)Cc1ccc(O)cc1)C(=O)NCC(N)=O,-1.1%,5.1%,-1.4,22.6%,-7.0%,0.2%
COc1ccc2c(c1O)-c1cccc3c1C(C2)N(C)CC3 (configuration not stated),nt,nt,nt,18.2%,nt,nt
CC(C)CN(CC(C)C)c1ccc(C=C2C(=O)NC(=S)NC2=O)cc1[N+](=O)[O-],-9.6%,-7.0%,-18.8,2.51µM*,-7.9%,10.6%
